Most compounds without a hit are left out; they make up all but 7.8% or so of the library.
VACV mCherry inh – inhibitors of vaccinia virus infection (mCherry reporter signal) | AID 720579 | actives 0.63% (n = 310,000) | Vaccinia virus mCherry reporter infection, fluorescence | Potency, µM (series often up to 36.5 µM), usual class: inhibitors; calls by dose curve; tested in A549 cells; note: nearly all actives have a fitted effect of over 35% in size
Vaccinia Venus – inhibitors of vaccinia virus (Venus reporter); Vaccinia virus Venus reporter expression, fluorescence; Potency, µM (doses to about 36.5 µM), most hits filed as inhibitors; actives 0.46% (n = 330,000); calls by dose curve; tested in A549 cells; note: nearly all actives have a fitted effect of over 30% in size
Marburg entry inh – inhibitors of Marburg virus binding or cell entry. Marburg virus pseudotyped entry inhibition, cell reporter. Potency, µM (titrated, usually from 37.8 µM), actives largely listed as inhibitors. actives 1.8% (n = 300,000). AID 540276; calls by dose curve; tested in HEK293 cells
HCMV inh – inhibitors of human cytomegalovirus | actives 4.5% (n = 410,000) | HFF cells, HCMV-luciferase reporter, 72 h; active compounds read low | activity change, negative = inhibition, % at 57.5 µM; in the data active = activity change below about -60%; inconclusive = no clear call, values can overlap the other calls; inactive = above about -39%
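Compounds were evaluated in HFFs infected with an HCMV luciferase reporter virus (MOI 1 PFU/cell). Luciferase in lysates collected 72 h post infection served as the replication measure.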
HCV inh – blocks hepatitis C virus; actives 3.4% (n = 340,000); Huh7.5.1 HCVcc-Cre infection, luciferase reporter, 44 h; Potency, µM (titrated, usually from 41.8 µM), usual class: inhibitors; active = well fitted inhibition curve with a large enough effect; inconclusive = small, poorly fitted or top-dose-only effect, or another doubt; inactive = no such curve, though single readings can be large or run the other way
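Luciferase read-out (15 sec integration) after a 15 min room-temperature substrate step quantifies HCVcc-Cre infection. Cells, 1,000 per well, had compound added 4 h post-plating, then virus at ~0.5 moi, and were cultured 44 h.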
Lassa entry inh – blocks Lassa virus binding to or entry into cells | actives 1.2% (n = 300,000) | Lassa virus pseudotype entry inhibition, cell reporter | AID 540256 | Potency, µM (titrated, usually from 37.9 µM), actives largely listed as inhibitors; calls by dose curve; tested in HEK293 cells; note: nearly all actives have a fitted effect of over 50% in size
Large screens that a line does not name were inactive.

Cc1ccccc1N1C(N)=NC(N)=NC1(C)C	Marburg entry inh inconclusive (no result: VACV mCherry inh)
Cn1c(=N)n(CC(=O)c2ccc(Br)s2)c2ccccc21	Marburg entry inh inconclusive, HCV inh inconclusive, Lassa entry inh inconclusive
CCc1ccc(C(O)(CC)C(CN2CCOCC2)c2ccccc2)cc1 (stereo not drawn)	Marburg entry inh inconclusive, HCMV inh -63
O=C(c1cnsn1)N1CCOc2ccc(CN3CCOCC3)cc2C1	none (no result: Marburg entry inh, HCMV inh, HCV inh, Lassa entry inh)
CCc1cc2c(=O)c(-c3ccc4c(c3)OCCO4)coc2c(CN2CCCCC2C)c1O (stereo not drawn)	Marburg entry inh inconclusive, HCMV inh -62, HCV inh 6.3µM, Lassa entry inh inconclusive
Cc1cc2ccccn2c1C(=O)c1ccc(C#N)cc1	HCMV inh -81, Lassa entry inh inconclusive
COc1ccc2cc(CN(C(=O)c3cc(C)nn3C)C3CC3)c(-c3ccc(Cl)cc3)nc2c1	none (no result: Marburg entry inh, HCMV inh, HCV inh, Lassa entry inh)
COc1ccccc1C(=O)N(c1ccc(C)cc1)S(=O)(=O)c1ccc(Cl)cc1	VACV mCherry inh inconclusive, HCMV inh inconclusive, Lassa entry inh inconclusive (no result: Marburg entry inh, HCV inh)
CCN(CC)CCn1c(=N)n(CCOc2ccccc2)c2ccccc21	Marburg entry inh 4.1µM, HCMV inh inconclusive, HCV inh 10µM, Lassa entry inh 21µM (no result: VACV mCherry inh, Vaccinia Venus)
Cc1sc(NC(=O)c2ccccc2)c(C(=O)NCCN(C)C)c1C	Marburg entry inh 21µM, HCV inh inconclusive (no result: VACV mCherry inh, Vaccinia Venus)
Cc1ccc(NC(=O)C2CCCN(c3ncnc4onc(C)c34)C2)c(Cl)c1 (stereo not drawn)	VACV mCherry inh inconclusive, Vaccinia Venus inconclusive (no result: Marburg entry inh, HCV inh)
Cc1ccc(CN2CCc3nnc(C(C)NC(=O)c4cc(F)ccc4F)n3CC2)o1 (stereo not drawn)	none (no result: Marburg entry inh, HCMV inh, HCV inh, Lassa entry inh)
CC1Cc2cc(S(=O)(=O)NCCc3ccccc3)ccc2N1C(=O)C1CCC1 (stereo not drawn)	none (no result: Marburg entry inh, HCV inh)
O=c1n(Cc2cccc(F)c2)c2ccccc2c2nc(-c3ccccc3)nn12	HCMV inh inconclusive (no result: HCV inh)
COc1ccc(Cl)cc1NC(=O)CSc1nc(Nc2ccccc2)nc(N2CCOCC2)n1	HCV inh 11µM (no result: VACV mCherry inh, Vaccinia Venus, Marburg entry inh, Lassa entry inh)
Fc1ccc(-c2noc3ncnc(NCCc4ccccc4)c23)cc1	HCMV inh inconclusive (no result: Marburg entry inh, HCV inh)
O=C(CSc1nc(Nc2ccccc2)nc(N2CCOCC2)n1)Nc1ccccc1Cl	Marburg entry inh inconclusive, HCMV inh inconclusive, HCV inh inconclusive, Lassa entry inh 4.6µM
C=C1NN(Cc2ccc(OC)cc2)C(=O)N1c1ccccc1	none (no result: Marburg entry inh, HCMV inh, HCV inh, Lassa entry inh)
CC1(C)N=C(N)N=C(N)N1CCCCc1ccccc1	VACV mCherry inh 0.71µM, Vaccinia Venus 1µM, Marburg entry inh inconclusive, HCMV inh -98, HCV inh inconclusive, Lassa entry inh inconclusive
COC(=O)c1c(NC(=O)c2ccccc2)sc(Cc2ccccc2)c1C	HCMV inh -62 (no result: VACV mCherry inh, Vaccinia Venus)
CCC1CCCCN1Cc1c(O)ccc2c(=O)c(-c3ccccc3)coc12 (stereo not drawn)	Marburg entry inh inconclusive, HCMV inh -92, Lassa entry inh inconclusive
Cc1ccc(-c2nnn(CC(=O)N(CC(=O)NC(C)C)c3cnc4ccccc4c3)n2)o1	VACV mCherry inh inconclusive
CC(C)c1nc2oc3c(NCc4cccnc4)ncnc3c2c2c1CCC2	HCV inh 7.1µM, Lassa entry inh inconclusive (no result: VACV mCherry inh, Vaccinia Venus)
CCn1c(=O)c(C(=O)Nc2ncccc2O)c(O)c2ccccc21	VACV mCherry inh inconclusive, Marburg entry inh inconclusive
CCNc1nc(SCc2ccccc2)nc(N2CCOCC2)n1	Marburg entry inh inconclusive, HCV inh 5.6µM, Lassa entry inh inconclusive (no result: VACV mCherry inh)
CCn1c(=O)c(C(=O)Nc2ncccc2C)c(O)c2ccccc21	Marburg entry inh inconclusive, HCMV inh inconclusive, HCV inh 10µM
CCN(CC)CCn1c(=N)n(CC(O)COc2ccccc2)c2ccccc21 (stereo not drawn)	Marburg entry inh 4.5µM, HCV inh inconclusive
CCOc1ccccc1N(CC(=O)Nc1ccc(OC)c(OC)c1)S(=O)(=O)c1ccccc1	none (no result: VACV mCherry inh, Vaccinia Venus, Marburg entry inh, Lassa entry inh)
Cc1ccc(-c2nnn(CC(=O)N(CC(=O)NC3CCCC3)c3cccc(F)c3)n2)o1	HCMV inh -85
O=C(CSc1nc(Nc2ccccc2)nc(N2CCOCC2)n1)Nc1ccc([N+](=O)[O-])cc1	Marburg entry inh inconclusive, HCV inh 11µM (no result: VACV mCherry inh, Vaccinia Venus)
CCc1cc2c(=O)c(-c3nc4ccccc4[nH]3)coc2c(CN2CCCCC2C)c1O (stereo not drawn)	HCV inh inconclusive (no result: Marburg entry inh, Lassa entry inh)
Cc1ccc(-c2nnn(CC(=O)N(CC(=O)NC3CCCCC3)c3cccc(F)c3)n2)o1	none (no result: Lassa entry inh)
CCOc1ccccc1N(CC(=O)N1CCOCC1)S(=O)(=O)c1ccc(SC)cc1	Marburg entry inh inconclusive, Lassa entry inh 5.6µM
Cc1ccc(-n2nc3c(=O)n(CC(=O)NCCC(C)C)nc(C)c3c2C)cc1	none (no result: Marburg entry inh, HCV inh)

Compound activity (PubChem BioAssay)
